# Reference: PubChem BioAssay
# Unmarked numbers belong to inactive results. No rule for the calls is given here.
# Tested on: Botulinum neurotoxin type F light chain protease (Clostridium botulinum)
# Experiment: Botulinum neurotoxin type F light chain protease inhibition, multiplex microsphere flow cytometry, validation set (AID 588459)
# Conditions: multiplex microsphere protease substrate cleavage assay, at 10 µM, hits give high values
row,SMILES,inhibition
1,O=C1C(Cc2c[nH]c3ccccc23)NC(=S)N1Cc1ccccc1 (stereo not given),-0.2%
2,CC(=O)C1=C(O)C(=O)OC1c1ccc(C)cc1 (stereo not given),9.7%
3,Cc1cc(/C=N/O)c(C)n1-c1ccc(Br)cc1,1.9%
4,CCOC(=O)c1c(C)oc2c1C(=O)c1ccccc1C2=O,3.1%
5,CCC(C(=O)Nc1ccc2c(c1)OCCO2)c1ccccc1 (stereo not given),0.7%
6,Cc1ccc2c(c1)OC(=O)CC2c1ccccc1 (stereo not given),-4.2%
7,O=C(COc1cc(O)c2c(=O)c3ccccc3oc2c1)OCc1ccccc1,1.4%
8,N#CCC(N)=C(C#N)C#N,-6%
9,CC(C)(C)C(=O)NCCCNc1ccc([N+](=O)[O-])cc1,-0.6%
10,O=C1C(Cc2ccccc2)NC(=S)N1c1ccccc1 (stereo not given),3.8%
11,Cn1cc(CN2CCCC(CO)(Cc3cccc(Cl)c3)C2)cn1 (stereo not given),4.8%
12,Cc1nnc(NS(=O)(=O)c2ccc(N)cc2)s1,2.8%
13,COc1ccc2c(c1)[nH]c1c(=O)n(Cc3ccccn3)cnc12,3.9%
14,CCOC(=O)C1=C(C)N[C@@]2(O)c3ccccc3C(=O)[C@@]12O,2.4%
15,COc1ccccc1NC(=O)N1CCc2[nH]c3ccc(Cl)cc3c2C1,6.8%
16,O=c1c2[nH]c3ccccc3c2ncn1CCC1=CCCCC1,4.3%
17,NS(=O)(=O)c1cc(C2(O)NC(=O)c3ccccc32)ccc1Cl (stereo not given),-0.2%
18,COc1ccc(/C=C2\CC/C(=C\c3ccc(OC)c(OC)c3)C2=O)cc1OC,1.7%
19,CCN(Cc1cnn(C)c1)Cc1nc(C(c2ccccc2)c2ccccc2)no1,0.3%
20,O=C1NC2(Nc3ccccc31)C(=O)Nc1ccc(Br)cc12 (stereo not given),-0.5%

row,SMILES,inhibition
1,C=CCn1c(N2CCCCCC2)nc2c1c(=O)n(C)c(=O)n2C,0.2%
2,CC(CCCC(C)(C)O)NC(=O)c1ccc(OC2CCN(C(=O)C3CC3)CC2)cc1 (stereo not given),0.1%
3,C=CCc1cccc2cc(C(=O)Nc3ccc(CC(=O)O)cc3)c(=O)oc12,1.3%
4,COCC(C)NC(=O)c1ccc(CN2CCc3ccccc3C2)cc1 (stereo not given),5.2%
5,COc1ccc(-c2c(C)c3ccc(OCC(C)=O)cc3oc2=O)cc1,-3.2%
6,Cc1ccc(C(=O)N2CC3(C(C)C)CN(C(=O)c4ccc(C)cc4)CC(C(C)C)(C2)C3=O)cc1,5%
7,O=C(CCNNC(=O)c1ccncc1)NCc1ccccc1,4.1%
8,COc1ccc(C2=C(CN(C)C)C(c3ccccc3)c3ccccc3O2)cc1 (stereo not given),-3%
9,CC1(C#CC[N+]2(C)CCCCC2)CCC2C(O1)c1ccccc1OC2(C)C (stereo not given),2.6%
10,CCCN1CCC(NC(=O)Nc2ccc(Br)cc2)CC1,0.5%
11,COc1ccc(C(=O)Nc2ccc(OC)c([N+](=O)[O-])c2)cc1Br,1.7%
12,CCCC(=O)Nc1ccc(OCC(O)CNC(C)C)c(C(C)=O)c1 (stereo not given),2%
13,Cc1ccc2c(c1)C(C)(C)[C@]1(C)NC(=O)CCN21,-1.8%
14,COc1ccc(C=NCC2COc3ccccc3O2)cc1OC (stereo not given),-0.8%
15,O=[N+]([O-])c1ccc(O)c2ncccc12,-1.5%
16,CCOC(=O)C1C(=O)OC2(CCOC(C)(C)C2)C1C(=O)OCC (stereo not given),-2.7%
17,CC1=NS(=O)(=O)c2cc(Cl)ccc2N1,1.4%
18,O=C(OCC1OC2OC3(CCCCC3)OC2C2OC3(CCCCC3)OC12)c1ccccc1 (stereo not given),-3.1%
19,Nc1ccc(-c2nc3ncccc3o2)c(Cl)c1,-2.1%
20,CC1(C)CC(=O)c2c(nc3ccccc3c2N)C1,1%

# Target: Botulinum neurotoxin type A (Clostridium botulinum) (UniProt P0DPI0)
# Experiment: BoNT/A light chain protease inhibitors, biochemical, multiplex microsphere flow cytometry, validation set (AID 588460)
# Conditions: at 10 µM, hits give high values
# Sequence of Botulinum neurotoxin type A (Clostridium botulinum) (P0DPI0 whole entry, looked up): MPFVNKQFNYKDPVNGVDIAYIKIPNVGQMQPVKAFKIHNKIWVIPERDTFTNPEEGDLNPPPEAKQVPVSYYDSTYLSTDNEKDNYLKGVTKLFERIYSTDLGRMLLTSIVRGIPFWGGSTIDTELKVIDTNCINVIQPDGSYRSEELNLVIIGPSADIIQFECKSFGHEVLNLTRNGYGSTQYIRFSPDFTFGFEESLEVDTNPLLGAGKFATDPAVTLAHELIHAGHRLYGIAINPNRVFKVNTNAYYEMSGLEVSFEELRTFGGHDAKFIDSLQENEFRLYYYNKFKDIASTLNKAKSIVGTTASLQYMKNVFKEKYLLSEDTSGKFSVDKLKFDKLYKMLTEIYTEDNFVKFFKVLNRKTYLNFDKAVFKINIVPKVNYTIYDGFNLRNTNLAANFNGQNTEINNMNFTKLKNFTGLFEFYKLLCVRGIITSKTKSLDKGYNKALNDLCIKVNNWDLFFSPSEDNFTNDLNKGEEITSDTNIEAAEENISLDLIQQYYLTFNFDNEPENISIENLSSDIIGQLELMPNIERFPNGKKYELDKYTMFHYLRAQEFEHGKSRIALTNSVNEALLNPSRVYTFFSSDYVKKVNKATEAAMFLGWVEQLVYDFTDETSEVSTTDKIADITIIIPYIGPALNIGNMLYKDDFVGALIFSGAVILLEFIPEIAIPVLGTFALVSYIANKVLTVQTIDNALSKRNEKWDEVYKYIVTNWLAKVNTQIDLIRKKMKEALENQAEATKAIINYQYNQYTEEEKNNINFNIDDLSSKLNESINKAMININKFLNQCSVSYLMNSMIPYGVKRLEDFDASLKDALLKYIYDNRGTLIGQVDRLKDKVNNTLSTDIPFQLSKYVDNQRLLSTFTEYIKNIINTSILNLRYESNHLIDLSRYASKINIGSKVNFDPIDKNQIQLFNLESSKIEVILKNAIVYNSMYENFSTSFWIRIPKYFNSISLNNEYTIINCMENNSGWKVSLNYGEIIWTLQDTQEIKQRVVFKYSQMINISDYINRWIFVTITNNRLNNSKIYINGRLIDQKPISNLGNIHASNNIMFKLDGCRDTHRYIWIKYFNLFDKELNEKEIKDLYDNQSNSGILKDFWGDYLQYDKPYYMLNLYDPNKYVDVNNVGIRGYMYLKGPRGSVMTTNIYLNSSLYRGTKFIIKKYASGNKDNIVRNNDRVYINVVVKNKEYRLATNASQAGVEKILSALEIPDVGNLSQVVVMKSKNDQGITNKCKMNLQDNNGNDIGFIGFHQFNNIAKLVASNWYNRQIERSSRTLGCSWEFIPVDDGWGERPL
row,SMILES,inhibition
1,O=C1C(Cc2c[nH]c3ccccc23)NC(=S)N1Cc1ccccc1 (stereo not given),0.3%
2,CC(=O)C1=C(O)C(=O)OC1c1ccc(C)cc1 (stereo not given),1.4%
3,Cc1cc(/C=N/O)c(C)n1-c1ccc(Br)cc1,1.1%
4,CCOC(=O)c1c(C)oc2c1C(=O)c1ccccc1C2=O,1.4%
5,CCC(C(=O)Nc1ccc2c(c1)OCCO2)c1ccccc1 (stereo not given),-0.2%
6,Cc1ccc2c(c1)OC(=O)CC2c1ccccc1 (stereo not given),-1.1%
7,O=C(COc1cc(O)c2c(=O)c3ccccc3oc2c1)OCc1ccccc1,0.2%
8,N#CCC(N)=C(C#N)C#N,-2%
9,CC(C)(C)C(=O)NCCCNc1ccc([N+](=O)[O-])cc1,-0.3%
10,O=C1C(Cc2ccccc2)NC(=S)N1c1ccccc1 (stereo not given),0.9%
11,Cn1cc(CN2CCCC(CO)(Cc3cccc(Cl)c3)C2)cn1 (stereo not given),1.3%
12,Cc1nnc(NS(=O)(=O)c2ccc(N)cc2)s1,-1.1%
13,COc1ccc2c(c1)[nH]c1c(=O)n(Cc3ccccn3)cnc12,-1%
14,CCOC(=O)C1=C(C)N[C@@]2(O)c3ccccc3C(=O)[C@@]12O,0.5%
15,COc1ccccc1NC(=O)N1CCc2[nH]c3ccc(Cl)cc3c2C1,0.4%
16,O=c1c2[nH]c3ccccc3c2ncn1CCC1=CCCCC1,0.9%
17,NS(=O)(=O)c1cc(C2(O)NC(=O)c3ccccc32)ccc1Cl (stereo not given),-1.6%
18,COc1ccc(/C=C2\CC/C(=C\c3ccc(OC)c(OC)c3)C2=O)cc1OC,0.1%
19,CCN(Cc1cnn(C)c1)Cc1nc(C(c2ccccc2)c2ccccc2)no1,-2.2%
20,O=C1NC2(Nc3ccccc31)C(=O)Nc1ccc(Br)cc12 (stereo not given),-1%

row,SMILES,inhibition
1,C=CCn1c(N2CCCCCC2)nc2c1c(=O)n(C)c(=O)n2C,1.4%
2,CC(CCCC(C)(C)O)NC(=O)c1ccc(OC2CCN(C(=O)C3CC3)CC2)cc1 (stereo not given),0.7%
3,C=CCc1cccc2cc(C(=O)Nc3ccc(CC(=O)O)cc3)c(=O)oc12,-0.1%
4,COCC(C)NC(=O)c1ccc(CN2CCc3ccccc3C2)cc1 (stereo not given),0%
5,COc1ccc(-c2c(C)c3ccc(OCC(C)=O)cc3oc2=O)cc1,-0.4%
6,Cc1ccc(C(=O)N2CC3(C(C)C)CN(C(=O)c4ccc(C)cc4)CC(C(C)C)(C2)C3=O)cc1,-0.5%
7,O=C(CCNNC(=O)c1ccncc1)NCc1ccccc1,0.9%
8,COc1ccc(C2=C(CN(C)C)C(c3ccccc3)c3ccccc3O2)cc1 (stereo not given),-3.7%
9,CC1(C#CC[N+]2(C)CCCCC2)CCC2C(O1)c1ccccc1OC2(C)C (stereo not given),-0.8%
10,CCCN1CCC(NC(=O)Nc2ccc(Br)cc2)CC1,-1.7%
11,COc1ccc(C(=O)Nc2ccc(OC)c([N+](=O)[O-])c2)cc1Br,-0.3%
12,CCCC(=O)Nc1ccc(OCC(O)CNC(C)C)c(C(C)=O)c1 (stereo not given),1.1%
13,Cc1ccc2c(c1)C(C)(C)[C@]1(C)NC(=O)CCN21,-0.2%
14,COc1ccc(C=NCC2COc3ccccc3O2)cc1OC (stereo not given),-3.3%
15,O=[N+]([O-])c1ccc(O)c2ncccc12,-3.7%
16,CCOC(=O)C1C(=O)OC2(CCOC(C)(C)C2)C1C(=O)OCC (stereo not given),-0.2%
17,CC1=NS(=O)(=O)c2cc(Cl)ccc2N1,-0.3%
18,O=C(OCC1OC2OC3(CCCCC3)OC2C2OC3(CCCCC3)OC12)c1ccccc1 (stereo not given),2.6%
19,Nc1ccc(-c2nc3ncccc3o2)c(Cl)c1,-1.8%
20,CC1(C)CC(=O)c2c(nc3ccccc3c2N)C1,-0.5%
